Experimental data published in PubChem BioAssay (NCATS).
Records with an inconclusive call do not appear. Activity calls are given as the source filed them. The call rests on the fitted dose curve; in most records, active means well fitted curve in the direction sought with a large enough effect; inconclusive means small, poorly fitted or top-dose-only effect, or another doubt; inactive means no such curve, though single readings can be large; an effect the other way counts as inactive or inconclusive. Where a SMILES comes first, the peptide text is derived from it. [ ]: non-standard residue; d: D form. ξ: configuration not given here. ξPhe(βξ-Me) = CC(c1ccccc1)C(N)C(=O)O; GABA = NCCCC(=O)O

How the values were obtained:
CRL-7250 = normal cell line; assay: Cytotoxic Profiling of Annotated Libraries Using Quantitative High-Throughput Screening (AID 1296008); conditions: Five cell lines viability, CellTiter-Glo ATP luminescence, 48-72 h; max response: stronger effect = lower value; further: nearly all actives have a fitted effect of over 60% in size; on max response: on the % scale 0 is the no-effect control and ±100 the full control effect
Outline: (§1)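 Compounds were pin-transferred onto cells and incubated 48 or 72 hr at 37 degree Celsius, 95% humidity. CellTiter-Glo was added, plates sat 10 min at room temperature, then ATP-coupled luminescence was imaged as the viability read-out.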

HEK293 = assay: as above; conditions: Five cell lines viability, CellTiter-Glo ATP luminescence, 48-72 h; max response: stronger effect = lower value
Outline: as §1

HaCat [1] = assay: as above; conditions: Five cell lines viability, CellTiter-Glo ATP luminescence, 48-72 h; max response: stronger effect = lower value
Outline: as §1

KB-3-1 = assay: as above; conditions: Five cell lines viability, CellTiter-Glo ATP luminescence, 48-72 h; max response: stronger effect = lower value
Outline: as §1

NIH3T3 [2] = assay: as above; conditions: Five cell lines viability, CellTiter-Glo ATP luminescence, 48-72 h; max response: stronger effect = lower value
Outline: as §1

HACAT [3] = assay: qHTS assay to identify novel small-molecules to repurpose for Merkel cell carcinoma treatment (AID 1296009); conditions: MCC and control cell lines, CellTiter-Glo viability, 72 h; at 44.8 µM (top of the series) unless noted; further: nearly all actives have a fitted effect of over 60% in size
Outline: (§2)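 qHTS format: cells treated with library compounds in DMSO across 8 (NPC) or 11 (MIPE) concentrations. Readout after 72 hr at 37 degree celsius was CellTiter-Glo luminescence.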

HEK293T = assay: as above; conditions: MCC and control cell lines, CellTiter-Glo viability, 72 h; series mostly up to 44.8 µM
Outline: as §2

NIH3T3 [4] = assay: as above; conditions: MCC and control cell lines, CellTiter-Glo viability, 72 h; at 44.8 µM (top of the series) unless noted
Outline: as §2

C33A = assay: Primary qHTS to identify gynecologic anti-cancer compounds using libraries of approved drugs and bioactive compounds (AID 1345084); conditions: Gynecologic cancer cell panel viability, ATPlite luminescence, 48 h; series mostly up to 57.5 µM; further: on the % scale 0 is the no-effect control and ±100 the full control effect; nearly all actives have a fitted effect of over 55% in size
Outline: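 Five-point cytotoxicity, 48 h drug exposure at 37 C, 5% CO2, on cells seeded 16 h beforehand. ATP content read by ATPlite luminescence.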

C/C=C/C1=CC2=CC(=O)C(C)(O)C(OC(=O)c3c(C)cc(O)cc3O)C2CO1 (configuration not stated)
inactive: max response (CRL-7250) 1.95% | outcome (HEK293) | outcome (HaCat [1]) | max response (KB-3-1) 2.68% | outcome (NIH3T3 [2]) | outcome (HACAT [3]) | Potency (HEK293T) | outcome (NIH3T3 [4]) | Potency (C33A)

CC(C)=CCc1ccc(Oc2c(O)cc(C)cc2CO)c(C(=O)O)c1O
inactive: max response (CRL-7250) -1.26% | outcome (HEK293) | outcome (HaCat [1]) | outcome (KB-3-1) | outcome (NIH3T3 [2]) | outcome (HACAT [3]) | Potency (HEK293T) | outcome (NIH3T3 [4]) | Potency (C33A)

CCCCS(=O)(=O)Nc1ncnc(OCCOc2ncc(Br)cn2)c1-c1ccc(Br)cc1
inactive: max response (CRL-7250) -8.77% | outcome (HEK293) | outcome (HaCat [1]) | outcome (KB-3-1) | max response (NIH3T3 [2]) 1.6% | outcome (HACAT [3]) | Potency (HEK293T) | Potency (C33A)

O=C(/C=C/c1c(C(=O)O)[nH]c2cc(Cl)cc(Cl)c12)Nc1ccccc1
inactive: max response (CRL-7250) -11.7% | outcome (HEK293) | outcome (HaCat [1]) | outcome (KB-3-1) | outcome (NIH3T3 [2]) | outcome (HACAT [3]) | Potency (HEK293T) | outcome (NIH3T3 [4]) | Potency (C33A)

C[C@@H](O)[C@H](N)C(=O)N1CCC[C@H]1C(=O)N1CCC[C@H]1C(=O)N[C@H](C(N)=O)[C@@H](C)O (H-TPPT-NH2)
inactive: outcome (CRL-7250) | outcome (HEK293) | outcome (HaCat [1]) | outcome (KB-3-1) | outcome (NIH3T3 [2]) | outcome (HACAT [3]) inactive [at 9.27 µM] | outcome (HEK293T) inactive [at 9.27 µM] | outcome (NIH3T3 [4]) inactive [at 9.27 µM] | activity change, negative = cytotoxicity (C33A) 10.5% [at 11.6 µM]

CC(C)CC1NC(=O)C(C(C)c2ccccc2)NC(=O)C(C(C)C)NC(=O)C(C)NC(=O)CCCNC(=O)C(Cc2c[nH]c3ccccc23)NC(=O)C(C)NC1=O (stereo not drawn) (cyclo([GABA]AV[ξPhe(βξ-Me)]LAW); configuration not given here)
inactive: max response (CRL-7250) -5.31% | outcome (HEK293) | outcome (HaCat [1]) | outcome (KB-3-1) | max response (NIH3T3 [2]) 3.96% | outcome (HACAT [3]) inactive [at 17.4 µM] | Potency (HEK293T) | Potency (C33A)

C/C=C(\C)C(=O)O[C@@H](C)[C@H]1CC[C@]2(O)C3CCC4C[C@@H](OC5CC(OC)C(OC6CC(OC)C(OC7CC(OC)C(OC8OC(C)C(OC9OC(CO)C(O)C(O)C9O)C(OC)C8O)C(C)O7)C(C)O6)C(C)O5)CC[C@]4(C)C3[C@H](O)[C@@H](O)[C@]12C (some centres not stated)
inactive: max response (CRL-7250) -8.84% | outcome (HEK293) | outcome (HaCat [1]) | outcome (KB-3-1) | outcome (NIH3T3 [2]) | outcome (HACAT [3]) inactive [at 9.27 µM] | outcome (HEK293T) inactive [at 9.27 µM] | outcome (NIH3T3 [4]) inactive [at 9.27 µM] | activity change, negative = cytotoxicity (C33A) 19.4% [at 6.55 µM]

CC1=CC2(O)/C=C/C(C)(O)CC(O)/C=C/C(=O)OC23C(=O)NC(CC(C)C)C3C1C (configuration not stated)
inactive: max response (CRL-7250) -2.92% | outcome (HEK293) | outcome (HaCat [1]) | max response (KB-3-1) -3.67% | outcome (NIH3T3 [2]) | outcome (HACAT [3]) inactive [at 17.4 µM] | Potency (HEK293T) | outcome (NIH3T3 [4]) inactive [at 17.4 µM] | Potency (C33A)

COCCCNCC1COc2ccccc2O1 (configuration not stated)
inactive: max response (CRL-7250) 1.45% | outcome (HEK293) | outcome (HaCat [1]) | max response (KB-3-1) 6.68% | max response (NIH3T3 [2]) 4.14% | outcome (HACAT [3]) | Potency (HEK293T) | Potency (C33A)

COc1ccc(/C=C/C(=O)O[C@@H]2[C@@H](OC(C)=O)[C@@H](OC(C)=O)[C@H](O[C@H]3[C@@H]4C=CO[C@@H](O[C@@H]5O[C@H](CO)[C@@H](O)[C@H](O)[C@H]5O)[C@@H]4[C@@]4(CO)O[C@@H]34)O[C@H]2C)cc1O
inactive: max response (CRL-7250) 3.11% | outcome (HEK293) | outcome (HaCat [1]) | max response (KB-3-1) 9.42% | max response (NIH3T3 [2]) 3.23% | outcome (HACAT [3]) inactive [at 17.4 µM] | Potency (HEK293T) | Potency (C33A)

CC(C)c1cc2c(c(O)c1O[C@@H]1O[C@H](CO)[C@@H](O)[C@H](O)[C@H]1O)CC1(O)CCC(O)C(C)(C)C1CC2 (some centres not stated)
inactive: outcome (CRL-7250) | outcome (HEK293) | outcome (HaCat [1]) | max response (KB-3-1) 2.46% | max response (NIH3T3 [2]) 0.487% | outcome (HACAT [3]) inactive [at 17.4 µM] | Potency (HEK293T) | Potency (C33A)

Cc1ncc([N+](=O)[O-])n1CC(O)CN1CCOCC1 (configuration not stated)
inactive: outcome (CRL-7250) | outcome (HEK293) | outcome (HaCat [1]) | outcome (KB-3-1) | outcome (NIH3T3 [2]) | outcome (HACAT [3]) | Potency (HEK293T) | outcome (NIH3T3 [4]) | Potency (C33A)

COc1ccc(/C=C/C(=O)O[C@@H]2[C@@H](O)[C@H](C)O[C@@H](OC3C4C=COC(O[C@@H]5O[C@H](CO)[C@@H](O)[C@H](O)[C@H]5O)C4C4(CO)OC34)[C@@H]2O)cc1OC (some centres not stated)
inactive: max response (CRL-7250) 0.628% | outcome (HEK293) | outcome (HaCat [1]) | max response (KB-3-1) -0.119% | max response (NIH3T3 [2]) 0.929% | outcome (HACAT [3]) inactive [at 17.4 µM] | Potency (HEK293T) | Potency (C33A)

CC(=O)c1c(C)cc(O)cc1O[C@@H]1O[C@H](CO)[C@@H](O)[C@H](O)[C@H]1O
inactive: max response (CRL-7250) -5.78% | outcome (HEK293) | outcome (HaCat [1]) | outcome (KB-3-1) | outcome (NIH3T3 [2]) | outcome (HACAT [3]) | Potency (HEK293T) | outcome (NIH3T3 [4]) | Potency (C33A)

C[C@H]1[C@H](C)CC[C@]2(C(=O)O[C@@H]3O[C@H](CO)[C@@H](O)[C@H](O)[C@H]3O)CC[C@]3(C(=O)O)C(=CCC4[C@@]5(C)CC[C@H](O[C@@H]6O[C@H](CO)[C@@H](O)[C@H](O)[C@H]6O)C(C)(C)C5CC[C@]43C)[C@H]12 (some centres not stated)
inactive: max response (CRL-7250) 3.01% | outcome (HEK293) | outcome (HaCat [1]) | max response (KB-3-1) 2.34% | max response (NIH3T3 [2]) -5.27% | outcome (HACAT [3]) inactive [at 9.27 µM] | outcome (HEK293T) inactive [at 9.27 µM] | activity change, negative = cytotoxicity (C33A) 2.9% [at 11.6 µM]

CC(=O)OC1C(O)C(C)=C(CCC(C)CC(=O)O)C2(C)CCCC(C)(C)C12 (configuration not stated)
inactive: outcome (CRL-7250) | outcome (HEK293) | outcome (HaCat [1]) | max response (KB-3-1) 0.797% | outcome (NIH3T3 [2]) | outcome (HACAT [3]) | Potency (HEK293T) | outcome (NIH3T3 [4]) | Potency (C33A)
